# From PubChem BioAssay (NCATS)
# Records with an inconclusive call do not appear. The source made the active and inactive calls. The call rests on the fitted dose curve; in most records, active means well fitted curve in the direction sought with a large enough effect; inconclusive means small, poorly fitted or top-dose-only effect, or another doubt; inactive means no such curve, though single readings can be large; an effect the other way counts as inactive or inconclusive. Starred links: 1 amine or outer side, 2 acyl side, 3 side chain; linkers in the order of their positions; H or OH if unused. Positions of bridges follow the written chain, without caps; N, C: chain ends. Non-standard residues stand in square brackets, D forms with d. Residues, ends and D or L forms follow the SMILES beside them. Chains are numbered I, II in the order given. Actinocin(9to1) = Cc1c2oc3c(C)ccc(C(=O)[*:1])c3nc-2c(C(=O)[*:2])c(N)c1=O; NMeV = CN[CH](C(=O)O)C(C)C; Sar = CNCC(=O)O
# Experiments:
# [1] = qHTS of pediatric cancer cell lines to identify multiple opportunities for drug repurposing: Confirmatory screen for Rh41 cells (AID 1347123);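 further: 48 h compound exposure; nearly all actives have a fitted effect of over 60% in size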; further: potency means the concentration at half of the fitted maximal effect
# Procedure, shortened: (§1)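 Viability after 48 h compound treatment at 37C, 500-1,000 cells/well, read as ATP luminescence with CellTiter-Glo. Primary screens used 11-point (MIPE, 0.78 nM-46 µM) or 8-point (NPC, 0.59 nM-46 µM) final concentrations; follow-up screens used 11-point dilutions.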
# [2] = qHTS of pediatric cancer cell lines to identify multiple opportunities for drug repurposing: Confirmatory screen for Saos-2 cells (AID 1347127); further: nearly all actives have a fitted effect of over 60% in size; further: potency means the concentration at half of the fitted maximal effect
# Procedure, shortened: as §1
# [3] = qHTS of pediatric cancer cell lines to identify multiple opportunities for drug repurposing: Confirmatory screen for OHS-50 cells (AID 1347128);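 further: compound exposure lasted 48 h at 37 degrees C; nearly all actives have a fitted effect of over 55% in size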; further: potency means the concentration at half of the fitted maximal effect
# Procedure, shortened: as §1
# [4] = qHTS of pediatric cancer cell lines to identify multiple opportunities for drug repurposing: Confirmatory screen for SK-N-SH cells (AID 1347129);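 further: cells exposed to compound for 48 h before viability read; nearly all actives have a fitted effect of over 60% in size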; further: potency means the concentration at half of the fitted maximal effect
# Procedure, shortened: as §1
# [5] = qHTS of pediatric cancer cell lines to identify multiple opportunities for drug repurposing: Confirmatory screen for Rh18 cells (AID 1347125); further: nearly all actives have a fitted effect of over 55% in size; further: potency means the concentration at half of the fitted maximal effect
# Procedure, shortened: as §1
# [6] = qHTS of pediatric cancer cell lines to identify multiple opportunities for drug repurposing: Confirmatory screen for RD cells (AID 1347124);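 further: cells exposed to compound for 48 h before viability readout; nearly all actives have a fitted effect of over 65% in size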; further: potency means the concentration at half of the fitted maximal effect
# Procedure, shortened: as §1
# [7] = qHTS of pediatric cancer cell lines to identify multiple opportunities for drug repurposing: Confirmatory screen for Rh30 cells (AID 1347126); further: nearly all actives have a fitted effect of over 55% in size; further: potency means the concentration at half of the fitted maximal effect
# Procedure, shortened: as §1
# Furin (Homo sapiens) = Furin (Homo sapiens) (UniProt P09958); assay: Furin counterscreen qHTS for Zika virus inhibitors (AID 1347149);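 further: purified recombinant full-length human furin enzyme at 5 nM; fluorescence gain from furin cutting a BOC-RVRR-AMC peptide substrate over 15 min; top concentration of the series differs between compounds; nearly all actives have a fitted effect of over 70% in size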
# Procedure, shortened: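 Counterscreen measures cleavage of 2 microM BOC-RVRR-AMC, below its ~15 microM Km, by 5 nM full-length human furin at pH 7.0 after a 15-min compound preincubation. Inhibition derives from the 15-min fluorescence increase at 37C.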
# [8] = system: Zika virus NS2B-NS3 protease (linked construct); assay: Confirmatory screen NINDS AMC qHTS for Zika virus inhibitors (AID 1347152); further: potency means the concentration at half of the fitted maximal effect; nearly all actives have a fitted effect of over 70% in size
# Procedure, shortened: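 In this dose-response qHTS, AMC release from 10 microM Bz-Nle-KRR-AMC by 1 nM linked protease is measured over 15 minutes (about 20% conversion) at pH 8.0. Percent inhibition is fitted to a 4-parameter Hill curve.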
# Furin (Homo sapiens), sequence (P09958 whole entry, looked up): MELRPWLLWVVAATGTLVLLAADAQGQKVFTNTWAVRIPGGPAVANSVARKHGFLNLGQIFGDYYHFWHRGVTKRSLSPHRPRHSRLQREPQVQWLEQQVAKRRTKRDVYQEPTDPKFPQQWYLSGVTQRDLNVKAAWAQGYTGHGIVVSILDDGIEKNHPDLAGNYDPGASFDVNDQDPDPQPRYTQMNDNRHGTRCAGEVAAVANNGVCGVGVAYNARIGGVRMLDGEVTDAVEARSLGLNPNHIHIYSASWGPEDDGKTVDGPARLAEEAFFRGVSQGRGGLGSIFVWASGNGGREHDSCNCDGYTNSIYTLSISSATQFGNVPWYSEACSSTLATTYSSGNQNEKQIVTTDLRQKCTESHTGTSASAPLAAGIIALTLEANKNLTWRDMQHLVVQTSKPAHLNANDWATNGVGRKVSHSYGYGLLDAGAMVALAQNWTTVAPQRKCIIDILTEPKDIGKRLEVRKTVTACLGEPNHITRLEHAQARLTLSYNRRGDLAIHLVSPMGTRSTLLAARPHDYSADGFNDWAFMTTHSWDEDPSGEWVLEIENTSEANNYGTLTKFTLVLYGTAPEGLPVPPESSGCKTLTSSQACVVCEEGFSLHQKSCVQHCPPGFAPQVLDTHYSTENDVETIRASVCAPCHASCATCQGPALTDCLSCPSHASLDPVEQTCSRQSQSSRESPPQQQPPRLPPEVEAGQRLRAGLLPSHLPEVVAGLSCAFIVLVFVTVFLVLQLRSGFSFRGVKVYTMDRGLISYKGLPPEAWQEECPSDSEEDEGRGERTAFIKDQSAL
smiles,measurement,setting,value
O=C1NCCc2[nH]c(-c3ccncc3)cc21,Potency,[1],2.33 µM (active)
same,Potency,[2],3.69 µM (active)
same,Potency,[3],2.93 µM (active)
same,Potency,[4],2.09 µM (active)
"Cc1c2oc3c(C)ccc(C(=O)NC4C(=O)NC(C(C)C)C(=O)N5CCCC5C(=O)N(C)CC(=O)N(C)C(C(C)C)C(=O)OC4C)c3nc-2c(C(=O)NC2C(=O)NC(C(C)C)C(=O)N3CCCC3C(=O)N(C)CC(=O)N(C)C(C(C)C)C(=O)OC2C)c(N)c1=O (stereo not given) (I: TVP[Sar][NMeV] / II: TVP[Sar][NMeV]; ester I:1-I:C, II:1-II:C; linker I:N-II:N via Actinocin(9to1); configuration not given here)",Potency,[1],0.0185 µM (active)
same,Potency,[3],0.0369 µM (active)
same,Potency,[4],0.0187 µM (active)
N#Cc1c(C2CCNCC2)cc(-c2c(O)cccc2OCC2CC2)nc1N,Potency,[1],3.29 µM (active)
same,Potency,[5],inactive
same,Potency,[2],inactive
same,Potency,[4],23.5 µM (active)
COc1ccc(C(C)=O)c(O)c1,Potency,[1],inactive
same,Potency,[6],inactive
same,Potency,[3],inactive
same,Potency,[4],inactive
COC(=O)C1C2CC3c4[nH]c5cc(OC)ccc5c4CCN3CC2CC(OC(=O)c2cc(OC)c(OC)c(OC)c2)C1OC (stereo not given),Potency,[1],11.7 µM (active)
same,Potency,[5],16.5 µM (active)
same,Potency,[2],5.85 µM (active)
NC(=O)Nc1cc(-c2ccc(CN3CCOCC3)cc2)sc1C(N)=O,Potency,[1],13.1 µM (active)
same,Potency,[2],13.1 µM (active)
same,Potency,[4],14.8 µM (active)
CC(C=CC1=C(C)CCCC1(C)C)=CC=CC(C)=CC(=O)Nc1ccc(O)cc1,Potency,[1],5.37 µM (active)
same,Potency,[5],42.7 µM (active)
same,Potency,[2],38 µM (active)
same,Potency,[3],42.7 µM (active)
same,Potency,[4],38.2 µM (active)
COc1cc2ncnc(Nc3cccc(Br)c3)c2cc1OC,Potency,[1],11.7 µM (active)
same,Potency,[7],9.27 µM (active)
same,Potency,[2],inactive
same,Potency,[3],10.4 µM (active)
same,Potency,[4],20.9 µM (active)
CN[C@@H]1C[C@H]2O[C@@](C)([C@H]1OC)n1c3ccccc3c3c4c(c5c6ccccc6n2c5c31)C(=O)N[C@H]4O,Potency,[1],1.04 µM (active)
same,Potency,[5],1.47 µM (active)
same,Potency,[2],0.585 µM (active)
same,Potency,[3],0.585 µM (active)
same,Potency,[4],0.332 µM (active)
same,Potency,Furin (Homo sapiens),inactive
same,Potency,[8],19.2 µM (active)
O=C1c2c(O)cccc2[C@@H]([C@@H]2O[C@H](CO)[C@@H](O)[C@H](O)[C@H]2O)c2cc(CO)cc(O)c21,Potency,[1],inactive
same,Potency,[2],inactive
same,Potency,[3],inactive
same,Potency,[4],inactive
CS[C@H]1SC[C@@H]2C(=O)N(C)[C@H](C(C)C)C(=O)OC[C@H](NC(=O)c3cnc4ccccc4n3)C(=O)N[C@H](C)C(=O)N(C)[C@@H]1C(=O)N(C)[C@H](C(C)C)C(=O)OC[C@H](NC(=O)c1cnc3ccccc3n1)C(=O)N[C@H](C)C(=O)N2C,Potency,[1],0.0059 µM (active)
same,Potency,[2],inactive
same,Potency,[3],0.0147 µM (active)
same,Potency,[4],0.0132 µM (active)
COc1cc(OC)c(C=CS(=O)(=O)Cc2ccc(OC)c(NCC(=O)O)c2)c(OC)c1,Potency,[1],0.293 µM (active)
same,Potency,[5],inactive
same,Potency,[7],inactive
same,Potency,[2],0.329 µM (active)
Cc1nc(NC(=O)N2CCC[C@@H]2C(N)=O)sc1-c1ccnc(C(C)(C)C(F)(F)F)c1,Potency,[1],2.61 µM (active)
same,Potency,[5],2.93 µM (active)
same,Potency,[7],5.22 µM (active)
same,Potency,[2],5.85 µM (active)
same,Potency,[4],11.8 µM (active)
O=C(O)c1ccc(Nc2ncc3c(n2)-c2ccc(Cl)cc2C(c2c(F)cccc2F)=NC3)cc1,Potency,[1],2.33 µM (active)
same,Potency,[3],inactive
COc1cc2c(cc1OC)[C@@H]1C(=O)c3ccc4c(c3O[C@@H]1CO2)C=CC(C)(C)O4,Potency,[1],13.1 µM (active)
same,Potency,[7],1.85 µM (active)
same,Potency,[2],3.69 µM (active)
same,Potency,[3],inactive
COc1ccc(S(=O)(=O)Nc2cc(-c3c(O)ccc4ccccc34)c(O)c3ccccc23)cc1,Potency,Furin (Homo sapiens),inactive
same,Potency,[8],19.2 µM (active)
COc1cc(C[C@@H](CO)[C@H](CO)Cc2ccc(O)c(OC)c2)ccc1O,Potency,[6],16.5 µM (active)
same,Potency,[3],inactive
same,Potency,[4],inactive
CC(=O)ON=C1C(c2c(O)[nH]c3cc(Br)ccc23)=Nc2ccccc21,Potency,[5],13.1 µM (active)
same,Potency,[2],13.1 µM (active)
same,Potency,[3],14.7 µM (active)
same,Potency,[4],23.5 µM (active)
O=C(NC1CC1)c1cccc(-c2ccc3c(NC(=O)C4CC4)n[nH]c3c2)c1,Potency,[5],inactive
same,Potency,[7],inactive
C=Cc1c(C)c2cc3nc(cc4[nH]c(cc5nc(cc1[nH]2)C(C)=C5CCC(=O)O)c(CCC(=O)OC)c4C)[C@@]1(C)C3=CC=C(C(=O)OC)[C@H]1C(=O)OC,Potency,[7],inactive
same,Potency,[2],inactive
same,Potency,[3],inactive
same,Potency,[4],inactive
COc1cc([C@@H]2c3cc4c(cc3[C@H](O)[C@H]3COC(=O)[C@@H]23)OCO4)cc(OC)c1OC,Potency,[6],0.928 µM (active)
same,Potency,[5],inactive
same,Potency,[7],inactive
same,Potency,[2],0.522 µM (active)
